Screening results as filed in PubChem.
Most compounds without a hit are left out; they make up all but 20% or so of the library.
Cycloheximide cs – Cycloheximide Counterscreen for Small Molecule Inhibitors of Shiga Toxin | cell reporter, cycloheximide protein synthesis inhibition counterscreen | max response, % | hit rate 12% among 300,000 | AID 2314, 2010; in the data active means max response mostly above about 13%, no sharp cut-off; inactive means mostly below about 14%; further: read at 38.3 µM for the half of the compounds with a filed dose; 0% is about no effect
HCMV antiviral – qHTS Assay for inhibitors of the human cytomegalovirus (HCMV); hit rate 4.5% among 410,000; HFF cells, HCMV-luciferase reporter, 72 h; hits give low values; activity change, negative = inhibition, % at 57.5 µM; AID 1259415, 2018; in the data active means activity change below about -60%; inconclusive means no clear call, values can overlap the other calls; inactive means above about -39%; further: on the % scale 0 is the no-effect control and ±100 the full control effect
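Two compound doses tested in HFFs infected with HCMV-luciferase, MOI 1 PFU/cell, 72 h at 37C. Lysate luminescence read with OneGlo; data normalized against buffer-only and 10uM Salinomycin inhibitor controls.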
Shiga toxin inh – A qHTS for Small Molecule Inhibitors of Shiga Toxin. AID 2315, 2010. inhibition, % at 38.7 µM. hit rate 9.2% among 290,000. Vero cells, Shiga toxin protein synthesis inhibition reporter; in the data active means inhibition mostly above about 28%, no sharp cut-off; inactive means mostly below about 43%; further: 0% is about no effect
Pf growth 96h – Primary qHTS for delayed death inhibitors of the malarial parasite plastid, 96 hour incubation | P. falciparum luciferase reporter growth, 96 h | Potency, µM (highest dose often 28.7 µM), without a hit: at the highest dose activity change, negative = inhibition, usual class: inhibitors | hit rate 6.9% among 320,000; further: potency means the concentration at half of the fitted maximal effect; on the % scale 0 is the no-effect control and ±100 the full control effect
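Luminescence readout: decreased luciferase signal marks inhibited growth of reporter-expressing P. falciparum in infected red cells (2% hematocrit, 0.05% parasitemia final), exposed to compound two generations (96 h, 37 C, 5% CO2).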
Pf growth 48h – Primary qHTS for delayed death inhibitors of the malarial parasite plastid, 48 hour incubation | P. falciparum luciferase growth in erythrocytes, 48 h | Potency, µM (highest dose often 28.7 µM), for the others: at the top dose activity change, negative = inhibition, most hits filed as inhibitors | hit rate 5.9% among 310,000 | AID 504832, 2011; further: potency means the concentration at half of the fitted maximal effect; on the % scale 0 is the no-effect control and ±100 the full control effect
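Read-out is firefly luciferase luminescence from an integrated reporter in P. falciparum, so falling signal marks reduced parasite growth. Infected erythrocytes were at 2% hematocrit and 0.1% parasitemia (final) in Albumax-supplemented RPMI 1640.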
Numbers without * were called inactive; ? = inconclusive; nt = no result shown; + = active, no number; [ ] = another dose, or the depositor's remark. Unless noted, the call rests on the fitted dose curve; in most records, active means well fitted inhibition curve with a large enough effect; inconclusive means small, poorly fitted or top-dose-only effect, or another doubt; inactive means no such curve, though single readings can be large or run the other way.

SMILES | Cycloheximide cs | HCMV antiviral | Shiga toxin inh | Pf growth 96h | Pf growth 48h
CC(C)(C)c1ccc(C(=O)NC(=O)COC(=O)c2ccco2)cc1 | nt | -5 | nt | 33% | 0%
CCCC(=O)Nc1ccc(NCc2ccc(C)s2)cc1 | + | 9 | 29 | ? | ?
CCCCCN1C(=O)c2cc(OC)ccc2[C@@]2(C(=O)OCC)Cc3cc(Cl)ccc3[C@@H]12 | nt | -103* | nt | nt | nt
C#CCOCCOCCOCCNc1nc(N2CCN(C(=O)[C@H](Cc3cc4ccccc4[nH]3)n3cc([C@@H](N)C(C)CC)nn3)CC2)nc(N2CCN(C(=O)[C@H](Cc3cc4ccccc4[nH]3)n3cc([C@@H](N)CC(C)C)nn3)CC2)n1 (some centres undefined) | -4 | nt | -5 | ? | 12µM*
CCC(C)(C)n1nnnc1CN(Cc1ccco1)Cc1cc2cc3c(cc2[nH]c1=O)OCO3 | 5 | nt | 15 | 6% | ?
CCSc1ncc(Cl)c(C(=O)Nc2sc(C(C)=O)c(C)c2C(=O)OC)n1 | nt | 14 | nt | nt | nt
Cn1c2c(c(=O)n(C)c1=O)C(C(F)(F)F)(C(F)(F)F)N=C(C1CCCCC1)N2 | -5 | ? | -21 | ? | -24%
CC(=O)Nc1cccc(NS(=O)(=O)Cc2ccc(Cl)cc2)c1 | 8 | -66* | 32 | 15µM* | -15%
O=C(Nc1ccon1)c1ccc(S(=O)(=O)N2CCCCCC2)cc1 | -2 | 29 | 15 | ? | 9.3µM*
CCCN(CC(=O)Nc1ccccc1OC)C(=O)Cc1ccc2c(c1)CCC2 | nt | nt | nt | ? | 10µM*
CSc1nsc(SCC(=O)Nc2ccc(OC(C)=O)cc2)n1 | 27* | 21 | 58 | 5% | 68%
CCc1onc(C)c1C(=O)Nc1ccc2c(c1)OCO2 | -4 | 38 | -7 | 19% | -7%
O=C(NN=C1CCCC1)c1ccccc1[N+](=O)[O-] | 4 | -16 | -10 | ? | -11%
CC1CCCN(C(=O)C(C)Sc2nc(-c3ccccc3)cc(C(F)(F)F)n2)C1 (centres undefined) | -3 | 21 | -17 | nt | 2.6µM*
COc1ccc(CNC(=O)C(OC(=O)c2ccco2)c2ccccc2)cc1 (centres undefined) | 3 | -14 | 9 | 2% | 30%
CCc1ccc(CN(Cc2ccco2)C(=O)c2cc(-c3ccc(Cl)cc3)on2)cc1 | nt | -5 | nt | nt | nt
COc1cc(C(c2nnnn2C(C)(C)C)N2CCN(c3nc4ccccc4s3)CC2)ccc1O (centres undefined) | 9 | -12 | 30 | 2% | -13%
O=C(N/N=C/c1cnc(N2CCOCC2)s1)c1ccccc1 | 20* | -4 | 37 | -6% | 39%
COC(=O)CCCN1C(=O)c2cccc3cccc(c23)C1=O | 24* | -11 | 28 | ? | 3%
CCOC(=O)/C(=C\c1ccc(OC(F)F)cc1)C1=Nn2c(nnc2-c2ccc(Cl)cc2)SC1 | 3 | nt | 23 | ? | ?
COc1ccc(C2CCCN2CC(O)COc2ccccc2C(C)C)cc1 (centres undefined) | -1 | ? | -6 | 13µM* | 12µM*
O=C(Cc1ccccc1)Nc1cc(C(=O)c2ccccc2)ccc1N1CCOCC1 | -2 | -7 | -9 | 5.2µM* | nt
C/C(=N/NC(=O)c1ccco1)c1ccc(NC(=O)c2ccc(Br)o2)cc1 | 62* | 10 | 96* | 19% | -2%
Cc1ccccc1C(=O)Nc1ccc(C(=O)OCc2cc(=O)n3nc(C(C)C)sc3n2)cc1 | nt | -15 | nt | nt | nt
CC(C)c1ccc(N(CC(=O)NCc2ccco2)C(=O)CCC(=O)Nc2ccccn2)cc1 | 11* | -6 | 51* | 0.74µM* | -3%
SMILES | Cycloheximide cs | HCMV antiviral | Shiga toxin inh | Pf growth 96h | Pf growth 48h
O=C(c1ccc(-c2nnc(-c3ccccc3)o2)cc1)N1CCCCCC1 | 15 | 94 | 83* | 52% | 85%
CCN1CCN(C(=O)c2cc3c(OC)c(OC)c(OC)cc3[nH]2)CC1 | -2 | 23 | -3 | -4% | nt
CCOc1ccc(C(=O)CCC(=O)N2CCC(C(=O)OC)CC2)cc1 | -4 | ? | -4 | -13% | ?
Cn1c(=O)c2[nH]c(CCc3ccncc3)nc2n(C)c1=O | nt | 32 | nt | nt | nt
CC(C)c1ccc(NC(=O)C2(C)Cc3ccccc3C(=O)O2)cc1 (centres undefined) | nt | 34 | nt | nt | nt
CSc1nsc(SCC(=O)Nc2cccc(C(C)=O)c2)n1 | 9 | -21 | 26 | nt | -20%
CC(=NNC(=S)Nc1ccccc1Cl)c1ccccn1 | nt | -99* | nt | nt | nt
O=C(N/N=C/c1c(O)n(C2CCCCC2)c(=S)[nH]c1=O)c1ccccc1O | 15 | 36 | 11 | ? | ?
FC(F)(F)c1cc(-c2ccco2)nc(NCCc2ccccc2)n1 | 20* | -39 | 78 | -4% | 28%
CN(C)S(=O)(=O)c1cccc(NC(=S)N/N=C/c2ccco2)c1 | 14* | -35 | 25 | ? | 3.7µM*
O=C(CNS(=O)(=O)c1ccc(F)cc1)Nc1ccccc1 | -3 | 44 | -4 | 185% | 0%
COc1ccc(S(=O)(=O)n2nc(-c3ccc(Cl)cc3)cc2N)cc1OC | -2 | ? | -23 | ? | nt
CN(C)c1ccc(Nc2nc(N)c3ccccc3n2)cc1 | -1 | -30 | nt | 8.3µM* | ?
CC(=O)c1ccc(N2CCN(C(=S)Nc3cc(C)ccc3C)CC2)cc1 | 7 | -6 | 29 | ? | 10µM*
Cc1ccc2nc(NC(=O)c3cccc(-c4cc5ccccc5oc4=O)c3)sc2c1 | 13 | -89* | 41 | 219% | 139%
O=C1N=C(N2CCN(c3ccccc3)CC2)SC1Cc1ccccc1 (centres undefined) | 14* | -28 | 32 | ? | -16%
CCOC(=O)c1cccnc1SCC(=O)NC(C)CC (centres undefined) | -5 | 12 | -1 | ? | -23%
Cc1ccc(NC2c3ncccc3C(=O)N2Cc2cccs2)cc1 (centres undefined) | 3 | -22 | -13 | 17% | -2%
CCOCCCNC(=O)c1[nH]c2cc(C)ccc2c1Sc1ccc(Cl)cc1 | nt | 10 | nt | nt | nt
Cc1cccnc1NC(=S)NC(=O)c1oc2ccccc2c1C | 40* | -14 | 79* | 37% | 80%
O=C(COC(=O)c1cccs1)Nc1ccccc1[N+](=O)[O-] | 10 | 14 | 13 | 28% | -10%
COc1cccc(OCc2cc(C(=O)NCCN3CCCCC3CO)no2)c1 (centres undefined) | 12 | ? | 14 | ? | -5%
CCN(CC)S(=O)(=O)c1cccc(NC(=O)c2cc3ccccc3o2)c1 | 22 | 13 | 55* | ? | ?
Cc1c(N=C2NN=C(c3c[nH]c4ccccc34)CS2)c(=O)n(-c2ccccc2)n1C | -2 | -9 | 14 | ? | 4.1µM*
